# Screens: PubChem, National Center for Advancing Translational Sciences (NCATS)
# Rows were chosen to be rich in hits. Some 19% of all compounds tested hit in one or more screens of this group.
# HT1080-NT tox – kills 2HG-producing HT-1080-NT fibrosarcoma cells | HT-1080-NT fibrosarcoma viability, CellTiter-Glo ATP luminescence, 48 h | Potency, µM (doses to about 46.1 µM), for the others: at the highest dose activity, negative = less viability, actives largely listed as cytotoxic | hit rate 1.6% among 360,000 | AID 686970;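 note: NT is the 2HG producing partner of a matched IDH1 knockdown line; 0% = DMSO-treated cells and -100% = media-only wells without cells; nearly all actives have a fitted effect of over 55% in size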
#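 750 cells/well, RPMI + 5% FBS; 2 h settle, compound pin-transfer, 48 h at 37 degrees C. CellTiter-Glo 10 min RT, luminescence. Normalized to DMSO and media-only wells.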
# KB-V1 cytotox – KB-V1 MDR subline cytotoxicity; Potency, µM (top dose mostly 46.1 µM), usual class: cytotoxic; KB-V1 MDR cells viability, CellTiter-Glo, 72 h; hit rate 3.4% among 400,000; note: nearly all actives have a fitted effect of over 60% in size
#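 Luminescent ATP read-out (CellTiter-Glo, 10 min) measures survival of drug-selected KB-V1 MDR cells after 72 h, 37 degrees C compound exposure. Medium: phenol-red-free DMEM, 10% FBS. Values from fitted concentration-response curves.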
# DT40 TDP1 no CPT – qHTS for Inhibitors of human tyrosyl-DNA phosphodiesterase 1 (TDP1): qHTS in cells in absence of CPT; hit rate 15% among 420,000; Potency, µM (top dose mostly 46.2 µM), without a hit: top-dose activity change, negative = growth inhibition, hits mostly inhibitors; DT40 Tdp1-/- hTDP1 cells, no CPT, ATP luminescence, 48 h; note: nearly all actives have a fitted effect of over 55% in size
#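 Cells were dispensed at 400 per well, compounds added by pin tool, plates incubated ≥48 hr at 37 °C, then CellTiter-Glo added for 30 min at room temperature before luminescence reading. Line: DT40 Tdp1-/- complemented with hTDP1; camptothecin omitted.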
# TDP1 cell CPT – growth inhibition of DT40 Tdp1-/-;hTDP1 cells with camptothecin (screen for TDP1 inhibitors); AID 686979; chicken DT40 Tdp1-/-;hTDP1 cells + 20 nM CPT, ATP luminescence, 48 h; Potency, µM (doses to about 46.2 µM), for the others: top-dose activity change, negative = growth inhibition, hits mostly inhibitors; hit rate 12% among 420,000; note: nearly all actives have a fitted effect of over 55% in size
#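 Chicken DT40 Tdp1-/- cells stably complemented with human TDP1 were seeded at 400 cells/well in medium containing 20 nM camptothecin, exposed to pin-transferred compounds, and grown at 37 °C for at least 48 hr. Viability was read as ATP luminescence.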
# KB-3-1 tox – kills parental KB-3-1 adenocarcinoma cells; KB-3-1 viability, CellTiter-Glo ATP luminescence, 72 h; Potency, µM (top dose mostly 46.1 µM), hits mostly cytotoxic; hit rate 1.4% among 400,000; note: nearly all actives have a fitted effect of over 60% in size
#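 KB-3-1 cells, DMEM (no phenol red) + 10% FBS; compound by pin transfer, 72 h, 37 °C. Readout: CellTiter-Glo luminescence after 10 min. Data normalized, curve-fitted.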
# HT1080 IDH1KD tx – kills HT-1080 cells with IDH1 knockdown; hit rate 2% among 360,000; Potency, µM (titrated, usually from 46.1 µM), without a hit: top-dose activity, negative = toxicity, most hits filed as cytotoxic; HT-1080 IDH1 knockdown viability, ATP luminescence, 48 h;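 note: 0% = DMSO wells and -100% = cell-free medium wells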
#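 Assay cells: HT-1080 with IDH1 knockdown, 750 per well, RPMI/5% FBS. Exposure: 48 h at 37 °C following 2 h pre-incubation. Read: CellTiter-Glo luminescence; fitted concentration-response, curve class assigned.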
# * hit, by the source's call; i = inactive; ? = inconclusive; . = no result given; ! = not active in a repeat. Calls come from the whole dose curve; as a rule, active = well fitted curve in the direction sought with a large enough effect; inconclusive = small, poorly fitted or top-dose-only effect, or another doubt; inactive = no such curve, though single readings can be large; an effect the other way counts as inactive or inconclusive. Unless noted, % is set by controls: 0 for no effect and ±100 for the full control effect; potency is the fitted concentration of half-maximal effect.
SMILES,HT1080-NT tox,KB-V1 cytotox,DT40 TDP1 no CPT,TDP1 cell CPT,KB-3-1 tox,HT1080 IDH1KD tx
C[n+]1c(-c2ccccc2)sc2ccccc21,-0.6%,i,1.03µM*,1.3µM*,i,-1.8%
C[n+]1ccc(-c2ccccc2)c2ccccc21,?,i,2.59µM*,2.31µM*,?,-25.7%
CCNC(=O)O/N=C(\C)c1sc(-c2ccc(Cl)cc2)nc1C,-4.1%,i,18.4µM*,25.9µM*,i,-13.1%
O=S1(=O)N(Cc2ccccc2)CCCN1Cc1ccc(F)cc1Cl,.,i,?,?,i,.
CN1C[C@@H](CO)C=C2c3cccc4[nH]cc(c34)CC21 (stereo partly specified),.,.,-24.0%,10.2%,.,.
CN(C)C(=O)Oc1ccc(Br)c2ccccc12,-2.8%,i,2.1%,?,i,-8.7%
CCC(CC)NCc1c[nH]c2ccccc12,-9.8%,i,3.66µM*,4.11µM*,i,-12.1%
CCN(CC)c1nc2ccccc2nc1C(=O)Nc1cccc(C(C)=O)c1,.,i,?,?,i,.
[O]=[Cr](=[O])([OH])[O][Cr](=[O])(=[O])[OH],.,.,16.8µM*,?,.,.
O=c1[nH]c(=S)n(CCC2=CCCCC2)c(O)c1C=NC1CCN(Cc2ccccc2)CC1,-5.2%,5.8µM*,?,20.6µM*,?,-4.3%
Cn1c(=O)oc2cc(S(=O)(=O)N3CCC(C(=O)N4CCN(c5ccc(F)cc5)CC4)CC3)ccc21,0.0%,i,9.2µM*,25.9µM*,?,0.5%
COc1ccc(NC(=O)N2CCCC3(CCN(C(=O)Oc4ccccc4)CC3)C2)cc1,.,.,-13.2%,-4.7%,.,.
N#Cc1cccc(NC(=O)N2CC[C@@]3(CCCN(C(=O)Oc4ccccc4)C3)C2)c1,.,.,?,-4.3%,.,.
C=CCc1c(C)nc(C)nc1N/N=C/c1ccc(N(C)C)cc1,-14.8%,i,20.6µM*,4.61µM*,?,-8.3%
CCOc1ccc(CC(=O)Nc2ccc3c(c2)N(C)C(=O)c2ccccc2S3)cc1OCC,.,i,?,?,i,.
CC1=CC2OC3CC4OC(=O)C=CC=CC(C(C)O)OCC(O)C(C)CC(=O)OCC2(CC1O)C4(C)C31CO1 (stereo unspecified),0.0461µM*,?,0.0206µM*,0.013µM*,0.0092µM*,.
CN1CCCN(C(=O)COc2ccc(Br)cc2)CC1,14.0%,i,8.8%,8.5%,i,-10.7%
NCCc1c[nH]c2ccccc12,0.7%,i,-28.1%,?,i,-2.0%
C[C@@H]1CN([C@@H](C)CO)C(=O)c2cccc(NC(=O)c3ccncc3)c2O[C@@H]1CN(C)Cc1ccc(-c2ccccc2)cc1,-1.2%,?,?,?,i,-3.1%
c1ccc(-c2ccc3c(c2)CNCc2cnnn2-3)cc1,16.9%,?,-14.6%,-24.6%,i,8.2%
Cc1[nH]c2ccc(OC(F)(F)F)cc2c1CCNCc1cccc([N+](=O)[O-])c1,14.6µM*,?,13µM*,?,?,13µM*
NCC(N)C(=O)c1ccccc1 (stereo unspecified),.,.,-7.6%,-6.0%,.,.
CC(NCc1ccc(Cl)c(Cl)c1)C(O)c1ccccc1 (stereo unspecified),?,i,?,16.4µM*,i,?
c1ccc([C@@H]2CO2)cc1,-3.4%,i,12.7%,-7.0%,i,2.9%
Cc1ncc(CN2CCCC(C(=O)c3ccc(C(C)(C)C)cc3)C2)s1 (stereo unspecified),-13.1%,i,11.6µM*,20.6µM*,?,-6.3%
SMILES,HT1080-NT tox,KB-V1 cytotox,DT40 TDP1 no CPT,TDP1 cell CPT,KB-3-1 tox,HT1080 IDH1KD tx
O=c1c2ccccc2nc(-c2ccc(Cl)cc2Cl)n1-c1nccs1,?,i,13µM*,?,i,?
C[C@]12CC[C@H](O)CC1=CCC1C2CC[C@]2(C)C(=O)CC[C@@H]12 (stereo partly specified),.,.,29.9µM*,29.9µM*,.,.
O=C(CN1CCCCC1)NCC(=O)Nc1ccc(Br)cc1C(=O)c1ccccc1,-28.4%,i,18.4µM*,16.4µM*,i,-28.6%
C[C@]12CCC(=O)C=C1CC[C@@H]1[C@@H]2CC[C@]2(C)C(=O)CC[C@@H]12,19.1%,?,18.4µM*!,?,i,5.8%
COc1ccc(NC(=O)Nc2ccc3c(c2)C(=O)N([C@H](C)CO)C[C@H](C)[C@@H](CN(C)S(=O)(=O)c2ccc(OC)cc2)O3)cc1,-13.0%,i,?,?,i,-4.8%
CC(=O)c1cn(CC(=O)NCCc2c[nH]c3ccccc23)c2ccccc12,-5.0%,14.6µM*,23.1µM*,16.4µM*,?,-12.3%
CCOc1cccc(CNCCc2c(C)[nH]c3ccc(OC(F)(F)F)cc23)c1O,?,23.1µM*,2.06µM*,2.91µM*,i,18.4µM*
